In PubChem BioAssay (NCATS):
“And” between values parts separate entries of the source, which are not always exact repeats. Equal values may be shown once. Inconclusive results are not listed. The source made the active and inactive calls. The call rests on the fitted dose curve.

Test system: not listed separately
Experiment: qHTS assay for small molecule agonists of retinoid X receptor alpha signaling (AID 588544)
Details: HEK293T RXRa-UAS-bla, beta-lactamase reporter, 18 h; 530 nm emission

| SMILES | max response |
| --- | --- |
| CC(C)=C1CCC(C)CC1=O (stereo not given) | -4.57% |
| O=C(O)c1ccc(C(=O)O)cc1 | -16.5% and -21.7% |
| CCOc1ccccc1N | 0.0722% |
| CC(C)(O)CCC(C)(C)O | -8.68% |
| C=C(C)OC(C)=O | 12.6% |
| CC(=O)c1cc(C)oc1C | -2.61% |
| CC(N)CN (stereo not given) | -2.32% |
| O=C1NC(=O)c2cc([N+](=O)[O-])ccc21 | 3.03% |
| CCC1CO1 (stereo not given) | -15.4% |
| CCNS(=O)(=O)c1ccc(C)cc1 | 7.68% |
| Nc1cccc([N+](=O)[O-])c1 | -3.08% |
| Nc1ccccc1[N+](=O)[O-] | -4.62% |
| Nc1c(Cl)cc(Cl)cc1Cl | -8.9% |
| COC(=O)CC#N | -7.46% |
| Cc1ccccc1C(=O)O | -19.5% |
| CO[Si](CCCNCCC[Si](OC)(OC)OC)(OC)OC | 9.17% |
| CC1(N)CCC(C(C)(C)N)CC1 (stereo not given) | -6.34% |
| C=Cc1ccccn1 | -16.6% |
| CCCCCCO | -18.4% |
| CCC(C)O (stereo not given) | -20.4% |

| SMILES | max response |
| --- | --- |
| CC(O)CC(C)O (stereo not given) | -6.63% |
| CCCCCCCCC | -5.14% |
| CCN(CC)c1cccc(O)c1 | -9.19% |
| Cc1ccc(C)cc1 | 4.64% |
| O=C(O)c1cc(Cl)cc(Cl)c1 | -6.8% |
| C[C@@H]1O[C@@H](O[C@@H]2[C@@H](O)[C@H](OCCc3ccc(O)c(O)c3)O[C@H](CO[C@@H]3O[C@H](CO)[C@@H](O)[C@H](O)[C@H]3O)[C@H]2OC(=O)/C=C/c2ccc(O)c(O)c2)[C@H](O)[C@H](O)[C@H]1O | 0.999% |
| CNc1ccccc1 | -0.986% |
| Nc1cc(Cl)c(N)c(Cl)c1 | -14.2% |
| CC(C)(C)OC=O | -9.54% |
| Cc1cccc(C(=O)O)c1 | -7.73% |
| CNC(=O)c1ccccc1 | -5.28% |
| Cc1ccc2oc(=O)ccc2c1 | 0.296% and 3.97% |
| CCOC(=O)OCC | -14.7% |
| O=[N+]([O-])c1ccccc1CCO | 4.35% |
| N#Cc1ccccc1 | -9.04% |
| Cc1c(N)cccc1[N+](=O)[O-] | -2.78% |
| Clc1ccccn1 | -14.3% |
| Nc1cc([N+](=O)[O-])ccc1C(=O)O | 8.72% and -23.6% |
| CC(O)COC(C)(C)C (stereo not given) | -7.25% |
| CCC(C)(C)C | 7.52% |

Molecular target: Retinoic acid receptor RXR-alpha (Homo sapiens) (UniProt P19793)
Sequence (P19793 whole entry, looked up): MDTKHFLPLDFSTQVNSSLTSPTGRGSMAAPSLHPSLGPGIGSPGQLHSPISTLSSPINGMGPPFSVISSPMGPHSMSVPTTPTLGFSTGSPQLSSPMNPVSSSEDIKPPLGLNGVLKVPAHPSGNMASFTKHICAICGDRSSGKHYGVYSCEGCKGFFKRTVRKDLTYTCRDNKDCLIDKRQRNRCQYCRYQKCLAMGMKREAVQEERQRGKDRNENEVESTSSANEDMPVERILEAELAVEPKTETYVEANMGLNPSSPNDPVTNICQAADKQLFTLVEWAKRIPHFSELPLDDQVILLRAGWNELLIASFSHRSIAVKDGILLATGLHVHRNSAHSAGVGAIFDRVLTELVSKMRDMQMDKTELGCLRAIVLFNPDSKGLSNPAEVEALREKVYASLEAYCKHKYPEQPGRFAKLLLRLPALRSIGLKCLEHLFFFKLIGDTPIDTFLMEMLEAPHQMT
Experiment: as above
Details: HEK293T RXRa-UAS-bla, beta-lactamase reporter, 18 h; series mostly up to 76.7 µM

| SMILES | outcome |
| --- | --- |
| CC(C)=C1CCC(C)CC1=O (stereo not given) | inactive |
| O=C(O)c1ccc(C(=O)O)cc1 | inactive |
| CCOc1ccccc1N | inactive |
| CC(C)(O)CCC(C)(C)O | inactive |
| C=C(C)OC(C)=O | inactive |
| CC(=O)c1cc(C)oc1C | inactive |
| CC(N)CN (stereo not given) | inactive |
| O=C1NC(=O)c2cc([N+](=O)[O-])ccc21 | inactive |
| CCC1CO1 (stereo not given) | inactive |
| CCNS(=O)(=O)c1ccc(C)cc1 | inactive |
| Nc1cccc([N+](=O)[O-])c1 | inactive |
| Nc1ccccc1[N+](=O)[O-] | inactive |
| Nc1c(Cl)cc(Cl)cc1Cl | inactive |
| COC(=O)CC#N | inactive |
| Cc1ccccc1C(=O)O | inactive |
| CO[Si](CCCNCCC[Si](OC)(OC)OC)(OC)OC | inactive |
| CC1(N)CCC(C(C)(C)N)CC1 (stereo not given) | inactive |
| C=Cc1ccccn1 | inactive |
| CCCCCCO | inactive |
| CCC(C)O (stereo not given) | inactive |

| SMILES | outcome |
| --- | --- |
| CC(O)CC(C)O (stereo not given) | inactive |
| CCCCCCCCC | inactive |
| CCN(CC)c1cccc(O)c1 | inactive |
| Cc1ccc(C)cc1 | inactive |
| O=C(O)c1cc(Cl)cc(Cl)c1 | inactive |
| C[C@@H]1O[C@@H](O[C@@H]2[C@@H](O)[C@H](OCCc3ccc(O)c(O)c3)O[C@H](CO[C@@H]3O[C@H](CO)[C@@H](O)[C@H](O)[C@H]3O)[C@H]2OC(=O)/C=C/c2ccc(O)c(O)c2)[C@H](O)[C@H](O)[C@H]1O | inactive |
| CNc1ccccc1 | inactive |
| Nc1cc(Cl)c(N)c(Cl)c1 | inactive |
| CC(C)(C)OC=O | inactive |
| Cc1cccc(C(=O)O)c1 | inactive |
| CNC(=O)c1ccccc1 | inactive |
| Cc1ccc2oc(=O)ccc2c1 | inactive |
| CCOC(=O)OCC | inactive |
| O=[N+]([O-])c1ccccc1CCO | inactive |
| N#Cc1ccccc1 | inactive |
| Cc1c(N)cccc1[N+](=O)[O-] | inactive |
| Clc1ccccn1 | inactive |
| Nc1cc([N+](=O)[O-])ccc1C(=O)O | inactive |
| CC(O)COC(C)(C)C (stereo not given) | inactive |
| CCC(C)(C)C | inactive |
